Measured values reported in ChEMBL document CHEMBL1201862, “PubChem BioAssay data set” (2004).

Target: Huntingtin (Homo sapiens) (UniProt P42858)
Experiment: Quantitative High-Throughput Multiplex Assay to Identify Dual Action Probes in a Cell Model of Huntington: Summary. [Related pubchem assays (depositor defined):AID1471, AID1688, AID2669, AID2672, AID2673, AID2713]; call rule not given here
Format: functional

Huntingtin (Homo sapiens), sequence (P42858 whole entry): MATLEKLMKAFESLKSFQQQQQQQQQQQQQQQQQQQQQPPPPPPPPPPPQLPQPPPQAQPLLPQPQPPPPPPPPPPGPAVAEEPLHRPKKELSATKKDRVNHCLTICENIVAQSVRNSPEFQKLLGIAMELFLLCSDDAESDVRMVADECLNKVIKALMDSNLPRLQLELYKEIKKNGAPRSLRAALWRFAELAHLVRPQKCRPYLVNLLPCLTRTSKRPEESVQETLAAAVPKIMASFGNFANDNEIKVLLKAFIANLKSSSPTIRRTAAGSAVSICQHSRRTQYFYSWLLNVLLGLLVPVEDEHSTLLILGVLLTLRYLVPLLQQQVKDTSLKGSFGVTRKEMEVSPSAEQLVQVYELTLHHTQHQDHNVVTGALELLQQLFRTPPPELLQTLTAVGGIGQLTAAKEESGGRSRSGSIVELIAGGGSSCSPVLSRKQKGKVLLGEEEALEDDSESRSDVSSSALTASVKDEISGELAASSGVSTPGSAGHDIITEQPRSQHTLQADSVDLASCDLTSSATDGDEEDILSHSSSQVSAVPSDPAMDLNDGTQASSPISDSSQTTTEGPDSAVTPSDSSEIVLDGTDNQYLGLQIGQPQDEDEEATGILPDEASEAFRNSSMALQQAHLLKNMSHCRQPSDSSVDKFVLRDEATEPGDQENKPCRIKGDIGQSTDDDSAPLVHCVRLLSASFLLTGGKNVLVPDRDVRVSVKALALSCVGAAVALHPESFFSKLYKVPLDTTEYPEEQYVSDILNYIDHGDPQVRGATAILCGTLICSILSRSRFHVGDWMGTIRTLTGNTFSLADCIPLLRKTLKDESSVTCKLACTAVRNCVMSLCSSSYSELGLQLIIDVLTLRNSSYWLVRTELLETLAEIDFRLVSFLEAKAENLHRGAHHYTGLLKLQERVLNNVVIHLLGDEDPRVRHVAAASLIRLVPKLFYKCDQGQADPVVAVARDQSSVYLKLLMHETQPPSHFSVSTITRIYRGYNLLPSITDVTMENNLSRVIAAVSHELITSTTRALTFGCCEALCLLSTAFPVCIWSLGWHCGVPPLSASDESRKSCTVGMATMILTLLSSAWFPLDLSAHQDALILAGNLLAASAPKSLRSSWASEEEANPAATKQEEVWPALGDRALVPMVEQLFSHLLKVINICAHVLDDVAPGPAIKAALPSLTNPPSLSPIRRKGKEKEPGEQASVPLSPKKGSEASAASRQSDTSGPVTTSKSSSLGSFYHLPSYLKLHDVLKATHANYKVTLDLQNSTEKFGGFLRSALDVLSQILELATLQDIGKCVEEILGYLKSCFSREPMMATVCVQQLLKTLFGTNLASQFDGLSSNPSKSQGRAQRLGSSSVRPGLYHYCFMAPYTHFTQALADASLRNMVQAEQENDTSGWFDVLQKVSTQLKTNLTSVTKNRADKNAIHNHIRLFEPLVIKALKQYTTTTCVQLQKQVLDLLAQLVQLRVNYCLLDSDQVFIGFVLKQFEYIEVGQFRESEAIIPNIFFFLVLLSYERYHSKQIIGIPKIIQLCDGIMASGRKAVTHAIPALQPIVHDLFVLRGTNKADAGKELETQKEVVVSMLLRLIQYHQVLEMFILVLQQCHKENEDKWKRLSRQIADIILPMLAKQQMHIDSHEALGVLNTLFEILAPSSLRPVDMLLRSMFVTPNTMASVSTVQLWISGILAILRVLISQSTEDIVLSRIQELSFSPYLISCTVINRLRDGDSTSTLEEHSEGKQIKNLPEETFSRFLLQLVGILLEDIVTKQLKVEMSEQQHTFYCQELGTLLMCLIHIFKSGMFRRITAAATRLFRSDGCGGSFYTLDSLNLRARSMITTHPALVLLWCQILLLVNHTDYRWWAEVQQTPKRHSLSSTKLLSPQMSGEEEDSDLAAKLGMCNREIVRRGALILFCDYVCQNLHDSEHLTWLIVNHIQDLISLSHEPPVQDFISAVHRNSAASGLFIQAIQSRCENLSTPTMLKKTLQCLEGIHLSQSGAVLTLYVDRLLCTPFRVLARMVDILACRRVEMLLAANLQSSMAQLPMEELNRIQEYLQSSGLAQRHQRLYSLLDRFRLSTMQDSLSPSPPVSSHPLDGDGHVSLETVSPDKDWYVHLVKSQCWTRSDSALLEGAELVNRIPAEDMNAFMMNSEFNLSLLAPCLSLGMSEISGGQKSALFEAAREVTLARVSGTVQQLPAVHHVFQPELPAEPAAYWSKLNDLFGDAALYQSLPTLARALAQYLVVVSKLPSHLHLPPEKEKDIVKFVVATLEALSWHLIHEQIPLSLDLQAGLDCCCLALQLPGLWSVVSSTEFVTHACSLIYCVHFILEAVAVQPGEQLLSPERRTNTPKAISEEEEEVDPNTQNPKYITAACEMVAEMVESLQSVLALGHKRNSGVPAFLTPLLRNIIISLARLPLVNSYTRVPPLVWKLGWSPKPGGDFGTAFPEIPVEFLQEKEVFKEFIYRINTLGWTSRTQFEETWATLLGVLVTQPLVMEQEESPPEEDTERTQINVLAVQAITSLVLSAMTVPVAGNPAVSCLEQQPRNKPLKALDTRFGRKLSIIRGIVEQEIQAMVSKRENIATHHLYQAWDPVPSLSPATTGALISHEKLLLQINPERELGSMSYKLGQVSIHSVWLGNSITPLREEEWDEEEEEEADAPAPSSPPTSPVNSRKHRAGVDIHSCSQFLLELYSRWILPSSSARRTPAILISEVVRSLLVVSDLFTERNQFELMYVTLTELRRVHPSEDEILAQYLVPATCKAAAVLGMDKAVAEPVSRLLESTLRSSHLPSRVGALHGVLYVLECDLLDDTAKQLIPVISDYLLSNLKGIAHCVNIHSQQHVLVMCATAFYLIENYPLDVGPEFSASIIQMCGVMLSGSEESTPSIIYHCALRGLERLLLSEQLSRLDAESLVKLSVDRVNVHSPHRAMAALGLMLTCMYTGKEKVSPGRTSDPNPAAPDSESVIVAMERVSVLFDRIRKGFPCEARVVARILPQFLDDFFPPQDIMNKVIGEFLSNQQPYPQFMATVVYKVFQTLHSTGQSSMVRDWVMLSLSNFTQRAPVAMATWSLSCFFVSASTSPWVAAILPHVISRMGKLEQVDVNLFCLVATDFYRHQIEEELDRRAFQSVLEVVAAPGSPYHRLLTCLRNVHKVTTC

Row | Structure (SMILES) | Potency
1 | Cn1nnnc1Sc1ncnc2scc(-c3ccc(Cl)cc3)c12 | 15.8 µM (active)
2 | COc1cccc(-c2csc3ncnc(Sc4nnnn4C)c23)c1 | 7.94 µM (active)
3 | Cn1nnnc1Sc1ncnc2scc(-c3ccccc3F)c12 | 12.6 µM (active)
4 | COc1ccc(-c2csc3ncnc(Sc4nnnn4C)c23)cc1 | 12.6 µM (active)
5 | Cc1cccc(-c2csc3ncnc(Sc4nnnn4C)c23)c1 | 15.8 µM (active)
6 | Cn1nnnc1Sc1ncnc2scc(-c3ccccc3C(F)(F)F)c12 | 25.1 µM (active)
7 | Cc1ccccc1-c1csc2ncnc(Sc3nnnn3C)c12 | 63.1 µM (active)
8 | Cc1ccc(-c2csc3ncnc(Sc4nnnn4C)c23)cc1 | 15.8 µM (active)
9 | Cn1nnnc1Sc1ncnc2scc(-c3ccccc3)c12 | 8.68 µM
10 | Cn1nnnc1Sc1ncnc2scc(-c3cccc(F)c3)c12 | 7.94 µM (active)
11 | COc1ccccc1-c1csc2ncnc(Sc3nnnn3C)c12 | 79.4 µM (active)
